Screening data from PubChem.
USP8 inh: blocks human USP8 ubiquitin-rhodamine cleavage. P40818. purified USP8, Ub-rhodamine cleavage fluorescence, 30 min. inhibition, % at 20 µM. 4.2% of 47,000 active. AID 1645853
UCHL1 block: inhibitors of human UCHL1 deubiquitinase; purified UCHL1, Ub-rhodamine cleavage fluorescence; 0.2% of 47,000 active; inhibition, % at 20 µM
USP7 inh: inhibitors of human USP7 deubiquitinase. Q93009. purified USP7, Ub-rhodamine cleavage fluorescence. inhibition, % at 20 µM. 0.3% of 47,000 active
USP10 inh: human USP10 deubiquitinase inhibition; 1.1% of 47,000 active; inhibition, % at 20 µM; AID 1645856; purified USP10, Ub-rhodamine fluorescence, 60 min; Q14694
USP17 block: blocks human USP17 ubiquitin-rhodamine cleavage; purified USP17, Ub-rhodamine cleavage fluorescence, 3 h; inhibition, % at 50 µM; 6.5% of 47,000 active
USP30 inh: blocks human USP30 ubiquitin-rhodamine cleavage; 5.3% of 47,000 active; purified USP30, Ub-rhodamine cleavage fluorescence; inhibition, % at 25 µM; Q70CQ3
Large screens that a line does not name were inactive. In the library only some 13% were active in any assay of this set; here they are far more common. Rule as the data show it: active = inhibition above about 30%; inactive = the rest.

COc1ccccc1NC(=O)c1[nH]nc2c1COc1ccccc1-2	none
Cc1cnn(CC2CN(Cc3ccc(C#N)cc3F)CCO2)c1 (configuration not stated)	none
Cn1cccc1C1CCCCCN1C(=O)C1CC1 (configuration not stated)	none
CCCCN1CC(C(=O)Nc2ccc(C(=O)Nc3ccc(C(N)=O)cc3)cc2)CC1=O (configuration not stated)	USP10 inh 41
O=C(Cc1nnc(NC(=O)Nc2ccc3c(c2)OCO3)s1)NCc1ccccc1	USP8 inh 48.1, USP10 inh 33.6
Cc1c(C(=O)Nc2cccnc2Cl)sc2nc3n(c(=O)c12)CCCC3	none
O=C(Cn1c(=O)n(Cc2ccccc2)c(=O)c2ncccc21)NCc1ccccc1Cl	USP8 inh 50, USP7 inh 33, USP10 inh 51, USP17 block 86
CCC(C(=O)Nc1cccc(-c2nc3ccccc3s2)c1)c1ccccc1 (configuration not stated)	none
Cc1cc(Oc2ccc(S(=O)(=O)N3CCOCC3)cc2[N+](=O)[O-])cc(C(C)C)c1	none
O=C(c1ccc(F)cc1F)N1CCc2nc3ccncc3cc2C1	none
CC1(C)OC(=O)[C@]2(C)C[C@@H](C(=O)Nc3cccc4cccnc34)[C@@]1(C)N2	none
Cc1ccc(CNC(=O)CCn2cnc3c(-c4ccccc4)noc3c2=O)cc1	none
O=c1ccc(-c2noc(CCc3c[nH]c4ccccc34)n2)c[nH]1	none
Cn1c(=O)n([C@@H](Cc2ccccc2)C(=O)N[C@@H](C(=O)O)c2ccc(O)cc2)c(=O)c2ccccc21	USP8 inh 75
O=C(CNC(=O)c1cc2ccccc2[nH]1)Nc1ccc2c(c1)OCCO2	USP17 block 50.5
CCCSc1nc(SCC(=O)NCCc2ccccc2)c2c3c(sc2n1)COC(C)(CC)C3 (configuration not stated)	none
Cc1ccc(-c2nc(NC(=O)Nc3ccc(C(F)(F)F)cc3)sc2C)cc1Cl	USP17 block 33
O=C(Nc1ccccc1)c1ccc2c(c1)CC(c1ccccc1)OC2=O (configuration not stated)	USP8 inh 31.7, USP17 block 74.2
O[C@H]1[C@H](NCc2ccccc2)[C@@H](c2cccnc2)C[C@H]1O	none
C=C1C=C(CCC(=O)O)C(=O)OC1/C=C/C=C/C (configuration not stated)	USP8 inh 98.4, UCHL1 block 81.1, USP7 inh 78.4, USP10 inh 95.3, USP17 block 100.8, USP30 inh 80.3
Cc1cccc(CNC(=O)c2cc3occc3c(Nc3ccc(F)cc3)n2)c1	none
CC(=O)N1C[C@H]2C3(CCN(C(=O)Cc4ccccc4)CC3)CC[C@@]2(C(=O)N(C)C)C1	none
COc1ccccc1CN1C(=O)c2nc3ccccc3n2CC1(C)C(=O)NC1CCCC1 (configuration not stated)	USP30 inh 30.3
Cc1ccc([N+](=O)[O-])cc1S(=O)(=O)Nc1cc2sc(=O)oc2c2ccccc12	USP8 inh 89.0, USP10 inh 37.1, USP17 block 66.7
O=C(NCc1ccccc1F)Nc1ccccc1[N+](=O)[O-]	USP17 block 73.5, USP30 inh 56.5
COc1ccc(C)cc1NC(=O)c1cc(-c2ccncc2)n[nH]1	none
Cc1cc(-c2noc(-c3ccoc3C)n2)c2ccccc2n1	USP8 inh 37
O=C(c1nnn(-c2ccc(C(F)(F)F)cc2)n1)N1CCC(O)CC1	none
COc1ccc(CCNC(=O)CCCCn2c(=O)c3ccccc3n(Cc3cccc(F)c3)c2=O)cc1OC	USP17 block 59.8, USP30 inh 54.9
O=C(COc1ccc(C(=O)Nc2ccc(F)cc2)cc1)Nc1ccc(Cl)cc1	none (no result: USP17 block)
O=C(c1cc(-c2ccc(Cl)cc2)n[nH]1)N1CCN(c2ccc(F)cc2)CC1	none
CCN1CCN(c2nc3c(c(=O)[nH]c(=O)n3C)n2CCc2ccc(OC)cc2)CC1	none
CC1CC(=O)c2c(O)cccc2O1 (configuration not stated)	none
CC(C)Cn1c(N2CCNCC2)nc2c1c(=O)[nH]c(=O)n2C	USP30 inh 47
COc1cccc2[nH]c(C(=O)N3CCC(n4cnc5cccnc54)CC3)cc12	none
COc1ccc2c(C)c(CC(=O)N3CCN(c4ccccc4)CC3)c(=O)oc2c1	none
Cc1c(CC(=O)N2CCN(c3ccc(Cl)cc3)CC2)c(=O)oc2cc(O)c(Cl)cc12	USP8 inh 41.4, USP30 inh 35.3
Cc1ccccc1CC(=O)NCC(=O)Nc1nc2ccccc2[nH]1	USP17 block 44, USP30 inh 32
O=C(CN1CCC2(CCC1=O)CNC(=O)c1ccccc1O2)NC1CCCCC1 (configuration not stated)	none
COc1cnc(CSc2ccc(F)cc2)cc1OCC(=O)Nc1ccccc1F	USP17 block 41.1, USP30 inh 43.3
O=C(NCc1ccc2c(c1)OCO2)c1cc2c(s1)-c1ccccc1OC2	USP8 inh 56.3, USP30 inh 57.4
CC(=O)C1=C(O)[C@@]2(O)C(=O)c3c(c(C)c4ccc(C)c(O)c4c3O)C[C@H]2[C@@H](N)C1=O	UCHL1 block 53.4, USP7 inh 50.4, USP17 block 48.6
Cc1noc(-c2cc(=O)n(CC(=O)Nc3cc(F)cc(F)c3)c3ccccc23)n1	none
CCC/C=C\C#CC/C=C\CCCCCCCC(=O)O	UCHL1 block 69, USP7 inh 59, USP17 block 63
Cc1ccc(C(=O)[C@H]2C(/C=C/c3ccccc3)=NO[C@]23C(=O)Nc2ccccc23)cc1	none
CCOC(=O)c1cc2c(ccn2C)n1CC(=O)NC(c1ccccc1)c1ccccc1	USP8 inh 65.1
COc1ccc(NC(=O)c2cn(C)nc2S(=O)(=O)N2CCCCC2)cc1	none
O=C(NCc1ccco1)C1CCN(S(=O)(=O)c2cccc3cnccc23)CC1	USP17 block 34.0
Cc1cc(NC(=O)Cn2c(=O)n(CC3CCC(C(=O)NCCc4ccccc4)CC3)c(=O)c3ccccc32)n[nH]1 (configuration not stated)	USP8 inh 36.5, USP17 block 58.1, USP30 inh 45.0
Cc1ccc(CNC(=O)c2cc(-c3ccccc3)nn2-c2ccccc2)cc1	USP30 inh 34
CC1Cc2ccccc2N1S(=O)(=O)c1cccc(C(=O)NCc2ccc(Cl)cc2Cl)c1 (configuration not stated)	none
COc1ccc(Nc2nc(NCc3ccccc3)nc3c2cnn3C)cc1	USP17 block 31.9
CCCn1c(CCC(=O)NCCc2ccc(OC)c(OC)c2OC)nc2cccnc21	none
